Bioassay records: PubChem BioAssay, National Center for Advancing Translational Sciences (NCATS)
LASV entry inh: blocks Lassa virus binding to or entry into cells. Lassa virus pseudotype entry inhibition, cell reporter. Potency, µM (highest dose often 37.9 µM), most hits filed as inhibitors. 1.2% of 300,000 active; calls by dose curve; tested in HEK293 cells; note: nearly all actives have a fitted effect of over 50% in size
HCV inhibitor: blocks hepatitis C virus; Huh7.5.1 HCVcc-Cre infection, luciferase reporter, 44 h; Potency, µM (top dose mostly 41.8 µM), actives largely listed as inhibitors; 3.4% of 340,000 active; AID 651820; active = well fitted inhibition curve with a large enough effect; inconclusive = small, poorly fitted or top-dose-only effect, or another doubt; inactive = no such curve, though single readings can be large or run the other way
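HCVcc-Cre virus at an moi near 0.5 was added right after compound to cells cultured 4 h from seeding (1,000 cells/well). Luciferase activity was determined 44 h later, 15 min after substrate addition at RT.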
VACV mCherry inh: inhibitors of vaccinia virus infection (mCherry reporter signal); Vaccinia virus mCherry reporter infection, fluorescence; Potency, µM (series often up to 36.5 µM), actives largely listed as inhibitors; 0.63% of 310,000 active; AID 720579; calls by dose curve; tested in A549 cells; note: nearly all actives have a fitted effect of over 35% in size
Vaccinia Venus: vaccinia inhibition (Venus reporter); 0.46% of 330,000 active; Potency, µM (top dose mostly 36.5 µM), hits mostly inhibitors; Vaccinia virus Venus reporter expression, fluorescence; calls by dose curve; tested in A549 cells; note: nearly all actives have a fitted effect of over 30% in size
HCMV antiviral: human cytomegalovirus inhibition | HFF cells, HCMV-luciferase reporter, 72 h; hits give low values | activity change, negative = inhibition, % at 57.5 µM | AID 1259415 | 4.5% of 410,000 active; in the data active = activity change below about -60%; inconclusive = no clear call, values can overlap the other calls; inactive = above about -39%
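Human foreskin fibroblasts infected with luciferase-reporter HCMV at MOI 1 PFU/cell, compounds at two doses. Luciferase measured 72 h post infection; normalized to buffer-only basal and Salinomycin (10uM) controls.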
Marburg entry inh: blocks Marburg virus binding to or entry into cells. AID 540276. 1.8% of 300,000 active. Potency, µM (highest dose often 37.8 µM), hits mostly inhibitors. Marburg virus pseudotyped entry inhibition, cell reporter; calls by dose curve; tested in HEK293 cells
Numbers stand for hits; i = inactive; ? = inconclusive; nt = not tested or not shown; ! = not active in a repeat; [ ] = another dose, or the depositor's remark. The list is not random: actives were taken first. Their share in the collection is about 7.8%.

SMILES	LASV entry inh	HCV inhibitor	VACV mCherry inh	Vaccinia Venus	HCMV antiviral	Marburg entry inh
Cc1cc(NC(=O)COC(=O)c2ccccc2S(=O)(=O)N(C)c2ccccc2)no1	2.51µM	i	i	i	-101.3	?
Cc1ccc(Sc2ccc(N3CCCC(C(=O)Nc4ccc(Br)cc4)C3)nn2)cc1 (stereo not given)	1.12µM	nt	i	i	i	i
Cc1nc2cc(NC(=O)[C@@H]3C[C@@H](Sc4ccccn4)CN3Cc3ccc(F)cc3F)ccc2s1	nt	nt	i	i	nt	nt
Cc1ccc(-c2nn(-c3ccccc3)cc2CNCc2ccccc2)cc1	?	11.2µM	?	?	i	?
COC(=O)[C@@]1(Sc2ccc(OC)cc2)CC(=O)N(c2ccc(OC(C)C)cc2CO)[C@@H]1c1ccc(OC(C)C)c(OC)c1	nt	nt	nt	nt	i	nt
Cc1nn(Cc2ccc(Cl)cc2)c(C)c1NC(=O)c1cc(C(C)C)on1	i	11.2µM	i	i	?	?
COc1ccc(CN(C)C(=O)CCc2ccc(S(=O)(=O)N3CCCCCC3)cc2)c(OC)c1	nt	?	nt	nt	i	nt
OC(CNCc1ccccc1)Cn1ccc2ccccc21 (stereo not given)	?	11.2µM	nt	nt	i	?
O=C(c1ccccc1)c1ccc(C(=O)N2CCN(c3ccc(O)cc3)CC2)cc1	nt	i	nt	nt	-78	nt
N=c1n(CCO)c2ccccc2n1CCOc1ccc(Cl)cc1Cl	nt	?	?	11µM	i	i
COc1ccc(C(=O)c2c3ccc([N+](=O)[O-])cc3[n+]([O-])n2CCCC(N)=O)cc1	nt	?	?	?	i	nt
COc1ccc(CN(C)C(=O)/C=C/c2ccc(S(=O)(=O)N3CCCCCC3)cc2)cc1	5.01µM	11.2µM	?	?	?	?
CC(=O)Nc1ccc(S(=O)(=O)N2Cc3cnnn3-c3ccccc3C2C#N)cc1 (stereo not given)	nt	0.316µM	i	i	i	nt
N#Cc1c(-c2ccc(C(F)(F)F)cc2)cc(-c2ccccc2)[nH]c1=S	i	i	i	i	-60	?
Cc1ccc(NC(=S)N(CCCN2CCCC2)Cc2cccn2Cc2ccc(Cl)cc2)cc1Cl	1.1µM	0.56µM	i	i	i	8.9µM
CCc1ccc2c(c1)c(=O)c(S(=O)(=O)c1ccccc1)cn2CC(=O)Nc1ccc(OC)cc1	i	nt	i	i	i	i
CC(=O)c1ccc(NC(=O)CSc2nc(C3CC3)nc3ccccc23)cc1	?	i	?	i	i	?
O=C(CSc1nc2ccccc2nc1Cc1ccc(Cl)cc1)N1CCc2ccccc21	i	nt	i	i	i	nt
CCOc1ccc(CN(C)C(=O)CCc2ccc(S(=O)(=O)N3CCCCCC3)cc2)cc1	nt	3.98µM	nt	nt	-60.4	nt
O=C1NC(=O)c2cc(NC(=O)c3cccc4ccccc34)ccc21	nt	i	i	i	-84.9	nt
COc1ccc(CNC(=O)/C=C/c2ccc3[nH]cc(CCN(C)C)c3c2)cc1	i	i	i	i	?	35.5µM!
CN(Cc1ccccc1)Cc1nc2c(c(=O)n(C)c(=O)n2C)n1Cc1ccccc1Cl	?	?	nt	nt	i	?
CC1CCc2nc(NC(=O)CSc3nc4ccccc4o3)sc2C1 (stereo not given)	?	11µM	i	?	-85	i
Cn1c(-c2ccc(C#N)cc2)c(C#Cc2ccccc2)c2ccccc21	nt	22µM	i	i	i	nt
Cc1ccc(Cn2cc(S(=O)(=O)c3ccc(C(C)C)cc3)c(=O)c3cc4c(cc32)OCO4)cc1	i	i	i	i	i	i
SMILES	LASV entry inh	HCV inhibitor	VACV mCherry inh	Vaccinia Venus	HCMV antiviral	Marburg entry inh
CCN(CC)C(=O)c1cccc(-c2csc(C(O)c3cccc(OC)c3)n2)c1 (stereo not given)	nt	nt	i	i	?	nt
NS(=O)(=O)c1ccc(NCc2cc(Cl)ccc2OCc2ccccc2F)cc1	i	?	nt	nt	-61.0	i
Cc1cc(Cl)ccc1NC(=O)CN1CCC(C(O)(c2ccccc2)c2ccccc2)CC1	?	?	i	i	-67	?
CCC(C)(C)NS(=O)(=O)c1cc(-c2cc(C)no2)ccc1C	i	nt	i	i	i	nt
COC(=O)/C(Cc1cc(Br)c(OC)c(Br)c1O)=N/O	nt	nt	nt	nt	nt	i
COc1ccc2cc3c(N)nn(C(=O)C4CCC(C(C)(C)C)CC4)c3nc2c1 (stereo not given)	i	i[8.37 µM]	?	14.1µM	-79.4	i
CCCCn1c(NS(=O)(=O)c2ccc(C)cc2)c(S(=O)(=O)c2ccccc2)c2nc3ccccc3nc21	i	?	i	i	i	i
Cc1ccc(-n2c(SCc3cn4ccsc4n3)nc3ccccc3c2=O)cc1	?	10µM	i[1.46 µM]	?	-65	i
CCCOc1ccc(C(=O)Nc2cc3nn(-c4ccc(CC)cc4)nc3cc2C)cc1	i	nt	i	i	i	i
